Source: PubChem (National Center for Advancing Translational Sciences (NCATS))
Only some compounds are listed: those with a hit (about 11% of all), similar ones and a draw of the others.
Luciferase inh: Photinus pyralis luciferase inhibition. P08659. purified P. pyralis luciferase, luminescence, biochemical. Potency, µM (highest dose often 115 µM), actives largely listed as inhibitors. 76,000 tested, 2.5% active. AID 1347043; note: nearly all actives have a fitted effect of over 65% in size
Target sequence (P08659 whole entry, looked up): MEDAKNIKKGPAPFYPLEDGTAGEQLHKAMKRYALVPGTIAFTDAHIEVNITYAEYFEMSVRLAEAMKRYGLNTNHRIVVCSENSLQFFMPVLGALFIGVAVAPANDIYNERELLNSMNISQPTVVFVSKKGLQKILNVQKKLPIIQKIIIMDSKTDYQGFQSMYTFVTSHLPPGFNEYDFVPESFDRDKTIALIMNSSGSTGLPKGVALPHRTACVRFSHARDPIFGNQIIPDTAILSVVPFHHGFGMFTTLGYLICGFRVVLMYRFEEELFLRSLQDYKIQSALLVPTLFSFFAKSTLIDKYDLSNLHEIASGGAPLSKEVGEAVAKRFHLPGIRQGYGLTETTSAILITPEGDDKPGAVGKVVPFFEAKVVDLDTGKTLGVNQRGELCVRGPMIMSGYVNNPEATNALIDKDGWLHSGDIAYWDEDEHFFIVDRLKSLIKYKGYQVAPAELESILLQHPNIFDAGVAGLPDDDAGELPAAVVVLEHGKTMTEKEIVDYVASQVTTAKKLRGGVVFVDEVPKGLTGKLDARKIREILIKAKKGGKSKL
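FLuc 10nM, D-luciferin 10uM, ATP 10uM, Mg acetate 10mM, Tris acetate pH 7.5, Tween/BSA; cpd qHTS; enzyme added last; CCD luminescence.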
3T3 cytotox: kills NIH 3T3 cells | Potency, µM (highest dose often 96.7 µM), most hits filed as inhibitors | NIH 3T3 viability, CellTiter-Glo ATP luminescence, 48-72 h | AID 1345082 | 94,000 tested, 4.3% active; note: nearly all actives have a fitted effect of over 55% in size
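First NIH 3T3 cells are plated at 400 cells/well; next compound is pinned in; then plates incubate 48 or 72 hr at 37 °C; finally CellTiter-Glo is added and luminescence read after 10 min.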
NPR1 antag: human Npr1 receptor antagonism; P16066; HEK293 hNpr1 GloSensor cGMP, ANP-stimulated luminescence; Potency, µM (top dose mostly 46.3 µM), hits mostly inhibitors; 76,000 tested, 1.6% active; calls by dose curve; note: nearly all actives have a fitted effect of over 60% in size
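Compound pre-incubated 30 min at room temperature on GloSensor-loaded HEK293 cells stably carrying hNpr1 and the pGS-40F cGMP biosensor. Stimulation uses hNppA at 0.1 nM final; luminescence is taken at baseline and 20 min post-agonist.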
HEK293 tox: kills HEK 293 cells. HEK 293 viability, ATP luminescence (CellTiter-Glo), 48-72 h. Potency, µM (doses to about 115 µM), usual class: inhibitors. 94,000 tested, 6.6% active; note: nearly all actives have a fitted effect of over 60% in size
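250 HEK 293 cells/well; compound by pintool; incubated 48 or 72 hr at 37 degree Celsius; CellTiter-Glo added, 10 min RT, luminescence imaged.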
Numbers stand for hits; 0 = inactive; ? = inconclusive; - = no result given. Unless noted, calls come from the whole dose curve; as a rule, active = well fitted curve in the direction sought with a large enough effect; inconclusive = small, poorly fitted or top-dose-only effect, or another doubt; inactive = no such curve, though single readings can be large; an effect the other way counts as inactive or inconclusive.

SMILES | Luciferase inh | 3T3 cytotox | NPR1 antag | HEK293 tox
CCCS(=O)(=O)N1CCC(F)(c2nc(CCOC)no2)CC1 | - | 0 | - | 0
CCOC(=O)C1CCN(C(=O)CC(c2ccc(Cl)cc2)c2cn(C)c3ccccc23)CC1 (stereo not given) | 0 | ? | 0 | ?
COc1ccccc1Nc1ncc2c(n1)CN(C(=O)Cc1cccc(F)c1)CCN2 | 0 | ? | 0 | ?
COc1cccc(-c2ccc(CN3CCCC(NC(=O)Cc4ccc(F)cc4)C3)cc2)c1 (stereo not given) | - | ? | - | 32µM
CC(C)NC(=O)N[C@H]1C[C@@H](Cc2cc(CN(C)c3ccccc3)on2)C1(C)C | 0 | ? | 0 | ?
O=S(=O)(N[C@H]1[C@H](O)[C@H](O)C[C@@H]1c1ccc(C(F)(F)F)cc1)c1ccc(F)cc1 | 0 | ? | 0 | 70.8µM
O=C(NCc1ccccc1)C1CCCN(C2CCN(C(=O)c3ccoc3)CC2)C1 (stereo not given) | 0 | 0 | 0 | 0
CC(=O)N1CCC(Nc2cc(-c3ccc(Cl)cc3)nc3c(C)noc23)CC1 | 0 | ? | 0 | ?
COc1cccc(Nc2cc3[nH]ccc3c(C(=O)NCc3c(C)cc(C)[nH]c3=O)n2)c1 | ? | 39.8µM | 0 | 70.8µM
Cc1noc(C)c1[S+](=O)([O-])N1CCC(C(=O)N2CCC(c3nc4ncccc4[nH]3)CC2)C1 (stereo not given) | - | 0 | - | 0
O=C(Nc1cccc(-c2ccc(N3CCCC3)nn2)c1)Nc1c(F)cccc1F | 14µM | ? | 0 | ?
CCCn1c(C)cnc1CC1CCCN(C(=O)C2CCCC2)C1 (stereo not given) | - | 0 | - | 0
O=C(c1ccc2[nH]ccc2c1)N1CCN(C(=O)c2nnn3c2COC(c2ccccc2)C3)CC1 (stereo not given) | 0 | 0 | 0 | 79.4µM
C=CCn1c(-c2ccccc2Cl)cn2cc(C(=O)N3CCCC(O)C3)nc2c1=O (stereo not given) | 0 | 0 | 0 | 0
C[C@H]1CCCN1C(=O)c1nnc(COc2ccc(C#N)cc2)n1-c1ccccc1 | 0 | 35µM | 0 | 0
O=C(NCCCc1ccccc1)c1ccc2nc(-c3cccnc3Cl)oc2c1 | - | 45µM | - | ?
COc1ccccc1-c1cc(-c2ccncc2)c2cncn2c1 | 0 | 11µM | 0 | 89µM
Fc1ccc(CN2CCNc3cnc(OCc4cccnc4)cc3C2)cc1F | 0 | ? | ? | ?
CCCc1noc(-c2cccn3c(CNC(=O)c4cc(F)ccc4Cl)nnc23)n1 | 0 | 0 | 0 | ?
COc1ccc(C(=O)NC2CCN(c3cc(-c4ccc(Cl)cc4)[nH]n3)C2)cc1F (stereo not given) | 0 | ? | 0 | 40µM
CC1=C[C@@H](CN2CCOCC2)[C@H](C(C)C)C[C@H]1Cc1nnc(-c2ccc(N(C)C)cc2)o1 | 0 | ? | 0 | ?
CCN1Cc2cc(F)ccc2N(C[C@@H](O)COCc2ccccc2)CCC1=O | - | 0 | - | ?
CC1=C[C@@H](CNc2ccccn2)[C@H](C(C)C)C[C@H]1Cc1nnc(-c2cncn2C)o1 | 0 | ? | 0 | 63.1µM
FC(F)(F)c1cccc(C2=NOC3(CCN(Cc4ccccc4)C3)C2)c1 (stereo not given) | - | ? | - | 44.7µM
CCC1Oc2ccc(NC(=O)c3cccc(F)c3)cc2CN(Cc2ccccc2F)C1=O (stereo not given) | 0 | ? | 0 | 35µM
SMILES | Luciferase inh | 3T3 cytotox | NPR1 antag | HEK293 tox
COCCN1C(=O)CCC2(C(=O)NCCN(C)C3CCCCC3)CCCC=C12 (stereo not given) | ? | 0 | 0 | ?
COc1ccc(C)cc1NC(=O)Cn1c(-c2ccc(F)cc2)nc(C)c(CCO)c1=O | 0 | 0 | 0 | 79µM
O=C(c1ccc2cc[nH]c2c1)N1CCC(N2C(=O)C(OCC3CC3)C23CCOCC3)CC1 (stereo not given) | 0 | 0 | 0 | ?
CC(c1cccs1)N(C)Cc1ccc(N(C)C)cc1 (stereo not given) | 0 | 0 | 0 | 0
COC(=O)N1CCN(c2nccc(Nc3ccccc3F)n2)CC1 | - | ? | - | 89µM
O=C(NC1CCCc2c1[nH]c1c(Cl)cccc21)C1(c2ccccc2)CCOCC1 (stereo not given) | 0 | 0 | 0 | 0
COC[C@@H]1CN(C(=O)CC(C)C)C[C@H]1c1ccccn1 | - | 0 | - | 0
O=C(NCCc1ccccc1)C1CCN(c2cc(C(F)(F)F)ncn2)CC1 | 0 | 0 | 0 | 0
O=C(NC1CCCN(c2ccc3nnc(-c4ccccc4)n3n2)C1)C1CC1 (stereo not given) | - | 0 | - | 0
COCC(=O)NC[C@@H]1C=C(C)[C@H](Cc2nc3ccccc3[nH]2)C[C@H]1C(C)C | 0 | ? | 0 | ?
O=C(C1CCCC1)N1CCC(C(=O)N2CCC(N3CCCC3=O)CC2)CC1 | - | 0 | - | 0
COc1ccc2[nH]c(C[C@@H]3C[C@@H](C(C)C)[C@H](CNC(=O)C4CCC4)C=C3C)nc2n1 | 0 | 63µM | ? | 45µM
CNC(=O)c1cc(C2CC2)nc2onc(C3CCN(C(=O)N4CCOCC4)C3)c12 (stereo not given) | - | 0 | - | 0
FC(F)(F)c1ccc(CN2CC[C@H](c3nc4ccc(C(F)(F)F)cc4[nH]3)C2)cc1 | ? | 32µM | ? | 35µM
COc1ccc(C(=O)NCC2(COc3ccccc3)C[C@@H](O)[C@@H](O)C2)cc1 (stereo not given in full) | 0 | 44.7µM | 0 | 0
Cc1oc(C(O)c2ccccc2)nc1C(=O)NCc1ccco1 (stereo not given) | 0 | ? | 0 | ?
COc1cccc(-c2cccc(C(=O)N3CCN(C(=O)Nc4ccc(Cl)cc4)CC3)c2)c1 | - | ? | - | 89.1µM
COc1ccccc1CNC(=O)C[C@@H]1c2nc(-c3cccnc3)sc2C[C@@H]2[C@](C)(CO)[C@H](O)CC[C@]21C | 0 | 79µM | 0 | ?
O=C(CC1CCCN(c2cnn(CC3CC3)c(=O)c2)C1)NCCc1c[nH]c2ccccc12 (stereo not given) | 0 | ? | 0 | 79.4µM
CC(C)(C)c1nc(C(=O)NCCc2ccc(Cl)cc2)n2ccncc12 | - | ? | - | 35µM
O=C(C1CC1)N1CCN(c2ccnc3ccnn23)CC1 | - | 0 | - | 0
O=C(C1CCCN(Cc2cccc(-c3ccc(F)cc3F)c2)C1)N1CCCC1 (stereo not given) | - | ? | - | 28µM
O=C(NC1CCCCC1)C1CN(S(=O)(=O)c2cc(F)ccc2F)CC12CCOCC2 (stereo not given) | 0 | 0 | 0 | 0
O=C1N(Cc2ccccn2)C[C@H]2CN(Cc3ccc(C(F)(F)F)cc3)CCN12 | 0 | ? | ? | ?
COc1ccc(OC)c(-c2ncc3c(n2)OCCN(c2cccc(C(F)(F)F)c2)C3=O)c1 | 0 | ? | 0 | 0
SMILES | Luciferase inh | 3T3 cytotox | NPR1 antag | HEK293 tox
Cc1ccc(CN2C(=O)OC(c3cccc(NC(=O)c4ccccc4)c3)C2C(=O)NCCC(C)C)cc1 (stereo not given) | 0 | ? | 0 | ?
O=S(=O)(c1ccc(F)cc1)N1CCC(Oc2ccc(-c3noc(C4CC4)n3)cc2)C1 (stereo not given) | 0 | ? | ? | 28µM
O=c1cc(N2CCOCC2)oc2c(NCc3cnccn3)nccc12 | 0 | 100µM | 0 | 0
COCCN1C(=O)[C@@H]2C[C@@H](CN2Cc2ccc3ccccc3n2)Oc2ccccc21 | ? | 100µM | 0 | ?
Cc1cccc(-c2nc3ccc(C(=O)NC4CCCCC4)cc3o2)n1 | - | 0 | - | 0
CNc1nccc(N2CCC(CC(=O)N(C)Cc3cn(C)nc3C)CC2)n1 | 0 | ? | 0 | ?
COc1ccc2nc3n(c2c1)[C@@H](CNS(=O)(=O)c1ccccc1)COC3 | 0 | ? | 0 | ?
CN1C[C@@H](NC(=O)c2ccc(F)cc2)C[C@H]1c1nc(-c2ccc(Cl)cc2)no1 | 0 | ? | 0 | ?
Cc1cc(=O)n(CC(=O)Nc2cc(Cl)ccc2C)c(N2CCC(C)CC2)n1 | 0 | 35.5µM | ? | 35.5µM
CC1=C[C@@H](CNC(=O)CN(C)C)[C@H](C(C)C)C[C@H]1Cc1nc2ccc(Cl)cc2[nH]1 | 0 | 89µM | 0 | ?
C[S+](=O)([O-])CCn1ncc2cc(OCc3cccc(-c4ccccc4F)c3)ccc21 | 15.8µM | ? | ? | 50.1µM
